Screening results: PubChem BioAssay, National Center for Advancing Translational Sciences (NCATS)
The list is not random: actives were taken first. Their share in the collection is about 12%.
TDP1 inh: TDP1 (human) enzyme inhibition; Q9NUW8; recombinant TDP1, AlphaScreen DNA substrate cleavage; Potency, µM (top dose mostly 130 µM), inactives show top-dose activity change, negative = inhibition, actives largely listed as inhibitors; 350,000 tested, 0.28% active; AID 485290; further: on the % scale 0 is the no-effect control and ±100 the full control effect; nearly all actives have a fitted effect of over 40% in size
Target sequence (Q9NUW8 whole entry, looked up): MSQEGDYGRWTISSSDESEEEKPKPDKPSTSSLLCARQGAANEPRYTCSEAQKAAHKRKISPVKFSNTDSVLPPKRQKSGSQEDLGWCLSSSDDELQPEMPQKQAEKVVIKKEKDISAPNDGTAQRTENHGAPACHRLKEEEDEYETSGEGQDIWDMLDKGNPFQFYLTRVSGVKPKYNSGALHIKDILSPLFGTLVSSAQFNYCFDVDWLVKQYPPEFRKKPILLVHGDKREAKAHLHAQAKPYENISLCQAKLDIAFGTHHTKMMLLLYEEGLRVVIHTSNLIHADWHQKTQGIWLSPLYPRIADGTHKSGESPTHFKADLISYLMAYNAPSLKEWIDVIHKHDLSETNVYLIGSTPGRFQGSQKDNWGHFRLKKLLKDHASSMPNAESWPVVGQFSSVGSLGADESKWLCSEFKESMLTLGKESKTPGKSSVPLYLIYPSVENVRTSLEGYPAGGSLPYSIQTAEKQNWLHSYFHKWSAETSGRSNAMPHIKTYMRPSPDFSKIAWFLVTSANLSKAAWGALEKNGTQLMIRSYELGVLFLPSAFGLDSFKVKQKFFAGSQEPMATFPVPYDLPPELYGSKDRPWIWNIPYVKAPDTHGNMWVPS
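Recombinant human Tdp1 (E. coli-expressed, 1 nM final) preincubated with compounds 15 min at room temperature, then 5'-biotin/3'-phosphotyrosine-FITC DNA substrate (15 nM final) added for 5 min. AlphaScreen beads (10 ug/ml final) added 10 min; cleavage lowers signal.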
HP1b binding inh: inhibitors of HP1-beta chromodomain binding to methylated histone tails; P83916; Potency, µM (highest dose often 114 µM), for inactives: top-dose activity change, negative = inhibition, actives largely listed as inhibitors; AID 540317; 390,000 tested, 0.56% active; AlphaScreen HP1-beta / biotin-H3K9me3 peptide binding; further: nearly all actives have a fitted effect of over 70% in size
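Compound inhibition of the preformed complex between 50 nM HP1-beta and 50 nM biotinylated H3K9me3 peptide was read by AlphaScreen. Buffer was PBS pH 7.4 with 0.01% Tween-20. Incubations ran 30 min at room temperature, with 10 ug/mL donor/acceptor beads.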
Sfp PPTase inh: blocks B. subtilis Sfp PPTase activity | Q9F4F7 | Biochemical Sfp PPTase activity, qHTS | Potency, µM, for inactives: largest response in the series, negative = inhibition, most hits filed as inhibitors | 310,000 tested, 3.5% active | AID 1490;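 further: the enzyme is Sfp with the accession as filed and its product quenches rhodamine fluorescence; 0% = enzyme reaction without inhibitor and -100% = no enzyme wells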
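After 15 min at room temperature with compound, 15 nM Sfp received 5 uM rhodamine-CoA plus 12.5 uM BHQ-2-ybbR (50 mM Hepes pH 7.6, 10 mM MgCl2). Rate came from the fluorescence difference over 30 min, ex 525/em 598 nm.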
BAZ2B inh: BAZ2B (human) inhibition | 360,000 tested, 4.4% active | AlphaScreen BAZ2B-H3K14Ac peptide displacement | Potency, µM (top dose mostly 114 µM), for the others: top-dose activity change, negative = inhibition, usual class: inhibitors; further: on the % scale 0 is the no-effect control and ±100 the full control effect; nearly all actives have a fitted effect of over 60% in size
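Compounds, titrated to a top concentration of 110 uM, were incubated 30 min at room temperature with preformed BAZ2B/acetyl-K14 H3 peptide complex (50 nM each). Proximity signal was measured by AlphaScreen after 20 min with beads.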
JMJD2A Tudor: inhibitors of human JMJD2A Tudor domain. AID 504339. O75164. 390,000 tested, 4.4% active. AlphaScreen JMJD2A-Tudor / H3K4me3 peptide binding. Potency, µM (series often up to 114 µM), for inactives: at the highest dose activity change, negative = inhibition, usual class: inhibitors; further: on the % scale 0 is the no-effect control and ±100 the full control effect; nearly all actives have a fitted effect of over 50% in size
G9a block: blocks human histone lysine methyltransferase G9a | G9a H3K9 monomethylation, AlphaScreen, 2 h | 350,000 tested, 8.8% active | Potency, µM (titrated, usually from 102 µM), for inactives: top-dose activity, negative = inhibition, actives largely listed as inhibitors | Q96KQ7 | AID 504332; further: on the % scale 0 is the no-effect control and ±100 the full control effect; nearly all actives have a fitted effect of over 75% in size
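Step 1: enzyme (final 20 nM) with compound, 15 min RT. Step 2: substrate peptide 500 nM and SAM 20 uM, 2 h RT. Step 3: anti-H3K9me1 antibody and AlphaScreen beads, 10 min, then plate read.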
Numbers without * were called inactive; ? = inconclusive; / = no result given; ! = not active in a repeat; [ ] = another dose, or the depositor's remark. The call rests on the fitted dose curve; in most records, active means well fitted curve in the direction sought with a large enough effect; inconclusive means small, poorly fitted or top-dose-only effect, or another doubt; inactive means no such curve, though single readings can be large; an effect the other way counts as inactive or inconclusive. Potency means the concentration at half of the fitted maximal effect.

SMILES | TDP1 inh | HP1b binding inh | Sfp PPTase inh | BAZ2B inh | JMJD2A Tudor | G9a block
O=C(CCN1CCCCO1)N1CCCC(Nc2cccc(F)c2)C1 (stereo unspecified) | 2% | 16%[57 µM] | 15% | 6% | -11% | 62%
Nc1ccc(N)c([N+](=O)[O-])c1 | 19% | / | / | / | / | /
NS(=O)(=O)c1ccc(NNC(=O)c2ccc(Br)o2)c([N+](=O)[O-])c1 | 5% | -37% | / | / | -26% | /
S=c1nn[nH]n1C12CC3CC(CC(C3)C1)C2 | 0% | -5% | ? | ? | 50µM* | 1.4µM*
Cc1cccc(NC(=O)C2C3C=CC(O3)C2C(=O)O)c1C (stereo unspecified) | 3% | 47% | -8% | -5% | -32% | 35µM*
Cc1cccn2c(=O)c3cc(S(=O)(=O)c4ccccc4)c(=N)n(Cc4ccco4)c3nc12 | 1% | 24% | 56µM* | -24% | -6% | -46%
COc1ccc(Br)cc1/C=N/Nc1cccc(C(=O)O)c1 | 3% | 5% | 7% | -27% | -26% | 10µM*
COc1ccc(NC(=O)CCS(=O)(=O)c2ccc3c(c2)NC(=O)C(C)S3)cc1OC (stereo unspecified) | 2% | 0% | 8% | -16%[57.1 µM] | 18µM* | 18%
O=C(OCC(=O)c1ccc(Cl)s1)c1ccccn1 | 0% | 17% | -6% | 56µM* | 32µM* | -10%[59 µM]
Cc1ccc(/C=C/S(=O)(=O)NCC(=O)OCC(=O)Nc2ccc(C(N)=O)cc2)cc1 | -14%[0.505 µM] | 22% | / | 5% | -14% | 45µM*
CCOc1cc(/C=C(/C#N)C(=O)Nc2ccc(O)cc2)cc(Br)c1O | 3% | -13% | -10% | -37% | -27% | 50µM*
C=CCNc1nc2c3ccccc3n(C(C)=O)c2s1 | 2% | -2% | 79µM* | ? | ? | 32µM*
CCn1cc(C(=O)O)c(=O)c2cc(F)c(N3CCN(C(=S)Nc4ccc(OC)cc4)CC3)cc21 | / | 21% | -9% | ? | -18% | -6%
CC(C)CCC(CC(C)O)c1n[nH]c(=S)n1-c1ccccc1 (stereo unspecified) | 3% | 8% | -23% | 10% | 8.9µM* | 6.3µM*
CC(=O)c1ccc(N2Cc3ccccc3C3(CCOCC3)C2=N)cc1 | 1% | 37% | 13% | -25% | -5% | 56µM*
Cc1cc(C)c(OCC(=O)N(Cc2ccccc2)C2CCS(=O)(=O)C2)c(C)c1 (stereo unspecified) | -11% | 9% | 12% | 5% | -15% | -4%
CCc1cccc(C)c1NC(=O)CCCn1c(C)c2cnn(-c3ccccc3)c(=O)c2c1C | 5% | -8% | / | -14% | ? | 6%[59 µM]
O=C(CSc1nnc2ccccn12)N1CCc2ccccc2C1 | -2% | 35% | 0% | 7% | -7% | ?
CCCNc1nc2c(c(=O)[nH]c(=O)n2C)n1Cc1ccc(F)cc1 | -1% | 37% | 19% | 9% | -17% | 1%
Cc1ccc(N2C(=O)SC(Cc3ccccc3)C2=O)cc1 (stereo unspecified) | -1% | ? | 22µM* | -16% | -16% | 8.9µM*
O=C(/C=C/c1ccccc1)Nc1sc2c(c1C(=O)O)CCC2 | 1% | 16% | 11% | -32% | -18% | 50µM*
COc1cc(C(=O)CCN2CCC(c3ccccc3)C2)cc(OC)c1OC (stereo unspecified) | 7% | 24% | -17% | -33% | -29% | 3.5µM*
O=C(Nc1ccc(F)c(F)c1)c1ccc(=O)n(Cc2ccc(F)cc2)c1 | 5% | 31%[57 µM] | / | 3% | 2% | 5%[59 µM]
CCCCCCOc1ccc(C2C(=O)N(C3CCCCC3)CC(=O)N2CCCC)cc1 (stereo unspecified) | -8% | 38% | / | 21% | -5% | 23%[59 µM]
O=C(CN1CC(=O)Oc2ccccc21)OCC(=O)c1ccc(Br)cc1 | / | 70% | / | / | 20µM* | /
SMILES | TDP1 inh | HP1b binding inh | Sfp PPTase inh | BAZ2B inh | JMJD2A Tudor | G9a block
CCc1ccc(-n2nc3ccc(NC(=O)c4ccc5c(c4)OCO5)cc3n2)cc1 | 0% | 35% | 15% | ? | 7% | ?
COc1ccc(Cl)cc1C(Nc1cccnc1)c1ccc2cccnc2c1O (stereo unspecified) | / | ? | -15% | 35µM* | 35µM* | 4µM*
Cc1ccc(/C=N/NC(=O)Cn2cnc3ccccc32)o1 | 2% | 24% | -65% | -26% | -9% | /
COc1cccc(CNC(=O)CCc2cn(Cc3ccccc3Cl)c3ccccc23)c1 | 5% | 27% | / | -16% | -7% | -45%[59 µM]
NC(Cc1ccc(Cl)cc1)C(=O)O (stereo unspecified) | 7%[56.1 µM] | / | 2% | / | / | 9.5µM*!
O=C(CS(=O)(=O)c1cn(CC(=O)N2CCOCC2)c2ccccc12)Nc1ccccc1F | 6% | 21% | 12% | 1% | -3% | -8%
COc1cc(N2C(=O)c3ccccc3C2=O)c2ncccc2c1 | 1% | / | / | / | -5% | /
Cc1csc(Nc2cccc3ccccc23)n1 | 3% | ? | 1% | 50µM* | ? | 45µM*
Cc1cc(C)nc(Sc2nc(Cl)nc(N(c3ccccc3)c3ccccc3)n2)n1 | 1% | 41% | 25µM* | ? | 6.3µM* | ?
O=C(NCc1ccco1)c1ccc2c(c1)N(Cc1ccc(Cl)cc1)C(=O)c1ccccc1S2(=O)=O | 1% | 10% | / | ? | -19% | -38%[59 µM]
Cc1n[nH]c(=S)n1/N=C/c1c(O)ccc2ccccc12 | / | 43% | 63µM* | -13% | ? | /
CC(C)(C)c1n[nH]c(=S)n(N)c1=O | 5% | -22% | ? | ? | 5µM* | 9%[12.7 µM]
CC(C)C[C@@H](CNCC(=O)[C@H](CC(C)C)NC(=O)c1[nH]cnc1C(=O)N[C@@H](C)CN)NC(=O)c1nc[nH]c1C(=O)N[C@@H](Cc1ccccc1)C(=O)O | / | 35% | / | / | -29% | /
COc1ccc([C@]23Cc4cc(C#N)ccc4C(O2)C2=C(CC4(CCCCC4)OC2=O)O3)cc1 | / | / | -1% | -28%[22.9 µM] | / | 13%[2.33 µM]
Cc1cccc(NC(=O)Cn2c(O)c(N=NC(=O)c3ccccc3O)c3ccccc32)c1 | -13% | 22% | ? | 79µM* | ? | -6%[59 µM]
NS(=O)(=O)c1ccc(NC(=O)c2ccc(S(=O)(=O)N3CCc4ccccc43)cc2)cc1 | 0% | 28% | 6% | -14% | -26% | 32µM*
Cc1ccc(-c2nn(-c3ccccc3)cc2C2SCC(=O)N2Cc2ccccc2)o1 (stereo unspecified) | 8% | ? | 22µM* | ? | ? | 10µM*
Cc1ccc(Cn2c(CN3CCC(C(=O)NCCc4ccccc4)CC3)cc3ccccc32)cc1 | 11% | ? | / | 18µM* | 40µM* | 8.9µM*
COc1ccc(C2=CC(=O)OC3(CCCC3)O2)cc1 | 1% | 19% | 2% | ? | 1% | 45µM*
Cc1ccccc1-c1nc(C#N)c(N2CCC(C)CC2)o1 | / | ? | -8% | ? | ? | 35µM*
COc1ccc(Cn2c(=O)c3oc4ccccc4c3n(CC(=O)Nc3cc(C)cc(C)c3)c2=O)cc1 | 3% | 19% | / | -16% | -5% | -28%[59 µM]
CCOc1ccc(CN(C(=O)/C=C/c2ccco2)C2CCS(=O)(=O)C2)cc1 (stereo unspecified) | 4% | 20% | ? | ? | -32% | 45µM*
